Rows were chosen to be rich in hits. Some 9.2% of all compounds tested hit in one or more screens of this group.
FLuc modulator = counter-screen for miR-21 project: firefly luciferase inhibitors or activators; Potency, µM (highest dose often 57.5 µM), without a hit: at the top dose activity change, negative = inhibition, most hits filed as inhibitors; P08659; 6.9% of 360,000 active; purified FLuc, Km substrates, luminescence inhibition;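 further: plate controls were vehicle for no effect and reference inhibitor for full effect; nearly all actives have a fitted effect of over 55% in size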
Target sequence (P08659 whole entry, looked up): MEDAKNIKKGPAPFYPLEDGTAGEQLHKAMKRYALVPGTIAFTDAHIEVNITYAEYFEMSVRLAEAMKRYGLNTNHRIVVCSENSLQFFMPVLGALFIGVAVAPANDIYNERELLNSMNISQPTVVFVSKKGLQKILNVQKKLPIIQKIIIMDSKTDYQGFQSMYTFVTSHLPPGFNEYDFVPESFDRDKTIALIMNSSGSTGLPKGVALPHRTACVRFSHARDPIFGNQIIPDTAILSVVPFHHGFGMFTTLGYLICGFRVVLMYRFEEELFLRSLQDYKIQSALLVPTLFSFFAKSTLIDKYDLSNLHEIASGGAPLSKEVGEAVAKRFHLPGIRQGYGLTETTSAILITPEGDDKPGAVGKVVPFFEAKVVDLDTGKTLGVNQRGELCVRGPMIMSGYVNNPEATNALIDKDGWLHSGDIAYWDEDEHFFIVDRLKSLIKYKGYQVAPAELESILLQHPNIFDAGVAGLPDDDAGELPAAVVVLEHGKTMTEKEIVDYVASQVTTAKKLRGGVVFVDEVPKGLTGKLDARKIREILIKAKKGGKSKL
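Purified P. pyralis luciferase, 10 nM final, with Km-level 10 uM D-luciferin and 10 uM ATP in 50 mM Tris acetate pH 7.5, 10 mM Mg acetate, 0.01% Tween-20, 0.05% BSA; 6-point qHTS titration about 60 µM downward; luminescence read.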
ELG1 genotox = inducers of genotoxicity in HEK293T ELG1-luciferase cells. 1.3% of 330,000 active. HEK293T ELG1-luciferase reporter, luminescence, 16 h. Potency, µM (doses to about 46 µM), inactives show at the highest dose activity change, positive = activation, most hits filed as activators. AID 504466; further: % of control where 0% means no effect; nearly all actives have a fitted effect of over 60% in size
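Genotoxic stress is detected as increased luminescence from luciferase-tagged ELG1 in HEK293T cells, measured with ONE-Glo after a 16 hr treatment at 37 °C.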
ELG1 repair inh = inhibitors of ELG1-dependent DNA repair in HEK293T cells; HEK293T ELG1-luciferase reporter, luminescence, 16 h; DNA damage induced by 5-fluorouridine; Potency, µM (top dose mostly 46.1 µM), without a hit: top-dose activity change, negative = inhibition, usual class: inhibitors; 2.3% of 330,000 active; AID 504467; further: on the % scale 0 is the no-effect control and ±100 the full control effect; nearly all actives have a fitted effect of over 55% in size
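Step one: seed 2,000 cells per well. Step two: pin-transfer compound or DMSO alongside 5-fluorouridine. Step three: incubate 16 hr, 37 °C, 5% CO2. Step four: add ONE-Glo, wait 30 min, read luminescence.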
Rab9 prom act = activators of Rab9 promoter; Huh7 Rab9 promoter-luciferase reporter, luminescence, 24 h; Potency, µM (doses to about 9.22 µM), for inactives: at the top dose activation, negative = inhibition, usual class: activators; 2.8% of 320,000 active; further: % of control where 0% means no effect; nearly all actives have a fitted effect of over 60% in size
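Luminescence from Amplite-detected luciferase (10 minutes, ambient) reports Rab9 promoter activation. Before that, stable Rab9-luciferase Huh7 cells (1500/well, reduced-serum OP-MEM I plus 10% FBS) were exposed to compound for 24 hours at 37C.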
NPC1 prom act = activators of NPC1 promoter; Huh7 NPC1 promoter luciferase reporter, 24 h; Potency, µM (doses to about 9.22 µM), for inactives: at the highest dose activation, hits mostly activators; 2.4% of 320,000 active; AID 485313; further: % of control where 0% means no effect; nearly all actives have a fitted effect of over 60% in size
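Stably transfected Huh7 (NPC1 promoter→luciferase), 1500 cells/well in Opti-MEM + 10% FBS, 2 h settle, then compound 24 h at 37 °C. Luminescence after 10 min with Amplite reagent.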
SMN2 splice enh = increases expression of the SMN2 splice variant | HEK293 SMN2-luciferase splicing reporter, luminescence, 30-36 h | Potency, µM (series often up to 46.1 µM), for inactives: at the top dose activity change, positive = activation, usual class: activators | 2.8% of 210,000 active; further: % of control where 0% means no effect; nearly all actives have a fitted effect of over 55% in size
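HEK293 cells carry an SMN2 […]–luciferase reporter in which exon 7 inclusion puts luciferase in frame. Cells were plated 10-12 h before compound addition, then incubated 30-36 h at 37C. ONE-Glo luminescence was read; sodium butyrate at 4.5 mM final served as control.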
Numbers without * were called inactive; ? = inconclusive; / = not tested or not shown; [ ] = another dose, or the depositor's remark. The call rests on the fitted dose curve; in most records, active means well fitted curve in the direction sought with a large enough effect; inconclusive means small, poorly fitted or top-dose-only effect, or another doubt; inactive means no such curve, though single readings can be large; an effect the other way counts as inactive or inconclusive. Potency means the concentration at half of the fitted maximal effect.

SMILES	FLuc modulator	ELG1 genotox	ELG1 repair inh	Rab9 prom act	NPC1 prom act	SMN2 splice enh
NCc1cccc(CNc2ccc([N+](=O)[O-])cc2C(N)=O)c1	-1.9%	?	9.0%	3.16µM*	?	/
COc1ccccc1NC(CC(=O)c1ccccc1)C(=O)OCC(=O)c1ccc(C)c(C)c1 (centres undefined)	3.01µM*	2.06µM*	?	18.8%	15.7%	8.91µM*
O=C1C2C(C(=O)N1c1ccc3c(c1)OCO3)C1C=CC2C12CC2 (centres undefined)	16.9µM*	0.4%	?	3.1%	-2.2%	-5.0%
COc1ccc(C)cc1-n1nnnc1SCc1cc(=O)n2cc(C)ccc2n1	1.3%	-7.9%	17.8µM*	-26.4%	-10.8%	-55.2%
CCN(CC)S(=O)(=O)c1cc(NC(=O)CCCOc2ccc(C(C)=O)cc2)ccc1C	-1.3%	1.6%	16.4µM*	-16.0%	-7.8%	-67.8%
CCc1cc(CNC(=O)c2cc(COc3ccc(C)nc3)on2)on1	16.9µM*	?	?	?	?	/
O=C1/C(=C\Nc2ccc(OC(F)(F)F)cc2)CCN1c1ncccn1	?	9.2µM*	?	2.51µM*	?	17.2%
Cc1c(CNCc2ccc(Cl)cc2)c(C(=O)O)c(C)n1Cc1ccc(F)cc1	-1.9%	/	/	/	/	4.6%
CCCc1nn(C)c(C(=O)Nc2cccc(C)c2)c1Cl	16.9µM*	?	?	?	?	19.4%
C(=N\Nc1nc2ccccc2[nH]1)/c1ccc2ncccc2c1	2.13µM*	-8.4%	?	0.794µM*	1.41µM*	/
O=C(COc1ccccc1Cl)Nc1ccc2c(c1)OCCO2	4.78µM*	4.11µM*	?	1.58µM*	3.98µM*	/
CCOc1ccc(CNC(=O)Nc2ccc3c(c2)N(C)C(=O)c2ccccc2S3)cc1	-4.5%	/	/	/	/	/
COc1ccc(CCNC(=O)c2c(C)nn(-c3ccc(F)cc3)c2-n2cccc2)c(OC)c1OC	-14.4%	/	/	/	/	/
CC1CCN(S(=O)(=O)c2ccc3c(c2)N(CC(=O)NC(C)(C)C)C(=O)CS3)CC1	-8.8%	/	/	/	/	-13.9%
COc1ccccc1/C=C/C=N/n1c(-c2ccccc2)n[nH]c1=S	15.1µM*	-4.9%	?	13.1%	2.3%	/
Cc1cc(C(=O)NC2CCCCC2)c(C)o1	-11.7%	3.0%	?	-0.5%	6.5%	/
CC(=O)c1sc2nc(-c3ccco3)ccc2c1N	3.79µM*	20.6µM*	?	?	?	/
CCCCCCCCCCCCCC(=O)N[C@H](C)[C@@H](O)c1ccccc1	/	/	/	/	/	4.0%
Cc1cc(SCC(=O)c2ccccc2)nc2ccccc12	/	/	/	/	/	8.1%[9.22 µM]
O=C(NC1CCCCC1)c1ccc(Cn2cc(Br)cn2)o1	-10.1%	4.4%	9.7%	-0.1%	7.4%	0.1%
CC(=O)Nc1ccc(S(=O)(=O)Nc2nc3ccccc3nc2Nc2ccc(O)cc2)cc1	?	7.9%	?	-2.5%	-0.4%	/
Oc1ccc(/C=N/Nc2ccc(Cl)nn2)cc1O	?	?	?	-0.1%	-1.4%	/
CCOc1ccc(S(=O)(=O)N(C)c2ccc(OCC(=O)N3CCOCC3)cc2)cc1	-3.5%	-2.9%	-16.8%	1.5%	0.7%	0.0%
COc1ccc(/C=N/NC(=O)c2nn(-c3ccc(Cl)cc3)c(=O)c3c(N)scc23)cc1	?	6.4%	-3.6%	-0.2%	1.2%	-2.2%
CC(=O)Nc1sc(N/N=C/c2ccc(O)cc2)nc1-c1ccc(C)cc1	2.39µM*	?	?	9.8%	1.3%	/
Cn1nnnc1SCC(=O)Nc1ccc2c(c1)OCCO2	13.5µM*	?	?	1.58µM*	2.82µM*	11.2µM*
Cc1cc(C(=O)N/N=C/c2cccc3ccccc23)c(C)o1	19µM*	?	29.8%	19.4%	12.7%	/

High-throughput results: PubChem, National Center for Advancing Translational Sciences (NCATS)
